Test results reported in PubChem BioAssay AID2685 (National Center for Advancing Translational Sciences (NCATS), 2010).
Hit rate of the full screen: of about 320,000 compounds, about 2,100 (0.66%) were called active. Inconclusive results (about 53%) are left out. Calls follow the shape of the dose curve; as a rule, active = well fitted inhibition curve with a large enough effect in the signal ratio, with a control signal flat (not every such curve was filed as active); inconclusive = small, poorly fitted or top-dose-only effect, or effect the other way, or a change in a side signal; inactive = flat fitted curve, though single readings scatter; the % refers to the signal ratio. Many of the other results were omitted from the sample, so actives are more common in it than they were.

Experiment: qHTS Assay for Lipid Storage Modulators in Drosophila S3 Cells;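 as to cell number change: cells counted by Cell Tracker Red CMTPX staining in the red channel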; as to lipid storage change, negative = inhibition: % is scaled to controls: 0 for no effect and ±100 for the full control effect
Conditions: BODIPY lipid droplet fluorescence, 18-24 h, cells fed with added oleic acid; cell number change: measured here: cell count max response; series mostly up to 46.1 µM; lipid storage change, negative = inhibition: at the top concentration
Summary of the method: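 Drosophila S3 cells loaded with oleic acid (400 uM, as added) and compounds at several concentrations; lipid droplets imaged by 488-nm laser-scanning cytometry, 500–530 nm intensity and object ratio to cell channel. Percent activity normalized to 20 uM Triacsin C.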
Potency is read from the fitted curve at half-maximal effect.

Q: With `CC12CC3(C)CC(C)(C1)CC(C(=O)NCC(=O)O)(C2)C3` as the compound, how does the Potency read?
A: 1.46 µM (active)

Q: What about the cell number change of the same compound?
A: -16.9%

Q: For `COc1ccc(C(=O)Nc2ccc(Cl)cc2C(=O)N2CCOCC2)cc1`, which “lipid storage change, negative = inhibition” value is on record?
A: 0.287% (inactive)

Q: And the cell number change?
A: 17.2%

Q: What does the source list for `CC1(C)C2CC[C@]1(C)C(=O)N(CCCCN1CCN(c3ccccn3)CC1)C2=O`?
A: outcome: inactive; cell number change: 15.1%

Q: Which “lipid storage change, negative = inhibition” value does the source give for `COc1cccc(N2C(=O)C3CCCN3C2c2cccs2)c1` (centres undefined) here?
A: -10.3% (inactive)

Q: Which Potency does the source give for `Cc1nc(C)c(C(=O)NCc2ccccc2Cl)o1` here?
A: 8.2 µM (active)

Q: And the cell number change?
A: -27.9%

Q: Which “lipid storage change, negative = inhibition” value does the source give for `Cc1cccc(C(=O)NCC(=O)OCc2cc(=O)n3ccsc3n2)c1` here?
A: 18.6% (inactive)

Q: What about the cell number change of the same compound?
A: -4.9%

Q: What does the source list for `Cc1ccc(-n2c(SCC(=O)O)nc3sc4c(c3c2=O)CCCC4)cc1`?
A: lipid storage change, negative = inhibition: 6.87% (inactive); cell number change: 9.08%

Q: With `O=c1c(Cl)c(NCc2ccc(F)cc2Cl)cnn1C12CC3CC(CC(C3)C1)C2` as the compound, how does the “lipid storage change, negative = inhibition” value read?
A: 1.12% (inactive)

Q: And the cell number change?
A: -5.4%

Q: Which “lipid storage change, negative = inhibition” value does the source give for `N=C(N)Sc1nc(N2CCCCC2)nc(N2CCCCC2)n1` here?
A: -23.5% (inactive)

Q: What about the cell number change of the same compound?
A: 2.17%

Q: Which “lipid storage change, negative = inhibition” value does the source give for `CN(CCCNC(=O)COc1cc(=O)n(C)c2ccccc12)Cc1ccccc1` here?
A: 6.06% (inactive)

Q: And the cell number change?
A: 1.19%

Q: Which “lipid storage change, negative = inhibition” value does the source give for `CCCCN(C(=O)CCC(=O)OCC(=O)NCc1ccccc1)c1c(N)n(CCC)c(=O)[nH]c1=O` here?
A: -9.31% (inactive)

Q: And the cell number change?
A: -13.8%

Q: Which “lipid storage change, negative = inhibition” value does the source give for `Cc1ccc(P(=O)(OCCN2CCOCC2)C(C)(C)C)o1` (centres undefined) here?
A: -11.2% (inactive)

Q: What about the cell number change of the same compound?
A: -0.698%

Q: Which results are given for `CCOC(=O)N1CCN(c2c(NC3CCN(Cc4ccccc4)CC3)c(=O)c2=O)CC1`?
A: lipid storage change, negative = inhibition: 3.89% (inactive); cell number change: 6.86%

Q: What does the source list for `CCc1nnc(NC(=O)CSc2nccn2-c2cccc(C)c2)s1`?
A: lipid storage change, negative = inhibition: 1.38% (inactive); cell number change: 0.532%

Q: Which results are given for `COc1ccc2[nH]cc(CCNC(=O)COc3cc(C)cc4oc(=O)cc(C)c34)c2c1`?
A: lipid storage change, negative = inhibition: -23.1% (inactive); cell number change: -0.087%

Q: Which results are given for `Cc1cccn2c(=O)c3cc(C(=O)NCCc4ccccc4)sc3nc12`?
A: outcome: inactive; cell number change: -15.4%

Q: With `COc1ccc(CC2(CO)CCN(C(C)Cc3ccc(Cl)cc3)CC2)cc1` (centres undefined) as the compound, how does the “lipid storage change, negative = inhibition” value read?
A: -5.1% (inactive)

Q: What about the cell number change of the same compound?
A: -1.88%

Q: Which “outcome” value does the source give for `CN(C)CCOC(=O)c1ccc2c(c1)S(=O)(=O)c1ccccc1C2=O` here?
A: inactive

Q: And the cell number change?
A: 0.995%

Q: What does the source list for `Cc1ccccc1OCC(=O)Nc1c2c(nn1C(C)(C)C)CS(=O)(=O)C2`?
A: lipid storage change, negative = inhibition: -10.3% (inactive); cell number change: -4.53%

Q: Which results are given for `O=C1c2cccc3cccc(c23)C(=O)N1CC1CCN(S(=O)(=O)c2ccc(F)cc2)CC1`?
A: lipid storage change, negative = inhibition: 0.656% (inactive); cell number change: 1.3%

Q: With `CCOc1ccc(CN2CCC(=O)NC2=O)cc1` as the compound, how does the “lipid storage change, negative = inhibition” value read?
A: -8.2% (inactive)

Q: And the cell number change?
A: -4.82%

Q: Which results are given for `Cn1c(SCC(=O)NCc2ccco2)nnc1-c1ccc(S(=O)(=O)N2CCOCC2)cc1`?
A: Potency: 5.8 µM (active); cell number change: -9.46%

Q: Which “lipid storage change, negative = inhibition” value does the source give for `O=C(CSc1ccc2ccccc2n1)NCc1ccc2c(c1)OCO2` here?
A: 19.1% (inactive)

Q: And the cell number change?
A: 26.9%

Q: What does the source list for `COc1ccc(CCNCc2c(OC)ccc3ccccc23)cc1OC`?
A: lipid storage change, negative = inhibition: -2.82% (inactive); cell number change: 20.1%

Q: Which Potency does the source give for `COc1ccc(NC(=O)c2cccc(N3C(=O)C4C5C=CC(C6CC56)C4C3=O)c2)c(OC)c1` (centres undefined) here?
A: 5.17 µM (active)

Q: What does the source list for `Cc1nc2cc(Nc3nnc(-c4ccccc4)c4ccccc34)ccc2n1C`?
A: Potency: 11.6 µM (active); cell number change: -29.7%

Q: Which “lipid storage change, negative = inhibition” value does the source give for `O=C(COC(=O)c1ccc(NS(=O)(=O)c2ccc(F)c(F)c2)cc1)NCC1CCCO1` (centres undefined) here?
A: 9.43% (inactive)

Q: And the cell number change?
A: 10.2%

Q: What does the source list for `COC(=O)[C@H](CCSC)NC(=O)Nc1ccc(C)c(C)c1`?
A: Potency: 5.17 µM (active); cell number change: -12.2%

Q: For `COc1ccccc1CN1CCN(C(CC(C)C)c2nnnn2Cc2cccs2)CC1` (centres undefined), which “outcome” value is on record?
A: inactive

Q: What does the source list for `O=C(Nc1ccon1)c1ccccc1F`?
A: Potency: 23.1 µM (active); cell number change: -7.37%

Q: What does the source list for `COc1ccc(NC(=O)c2cc(Cl)ccc2Cl)c([N+](=O)[O-])c1`?
A: lipid storage change, negative = inhibition: 18.3% (inactive); cell number change: -6.66%
